The text below walks through data of PubChem BioAssay (NCATS).

Where “and” joins values, the source holds several entries; their conditions need not be identical. Equal values may be shown once. Records with an inconclusive call do not appear. Where a structure was tested more than once in an assay, its records may differ in their call. Calls of active or inactive are those of the source. Calls come from the whole dose curve; as a rule, active = well fitted curve in the direction sought with a large enough effect; inconclusive = small, poorly fitted or top-dose-only effect, or another doubt; inactive = no such curve, though single readings can be large or run the other way.
% is set by controls: 0 for no effect and ±100 for the full control effect; potency is the fitted concentration of half-maximal effect.

The experiment is described as follows: qHTS Assay for Identifying Gametocytocidal Compounds (AID 743244).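 For max response: actives lower the fluorescent signal which means gametocytes are killed.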 The settings on record: P. falciparum 3D7 stage III-V gametocytes, alamarBlue, 72 h; max response: stronger effect = lower value. From the text:
Malaria cases and deaths have dropped 50% in 29 countries since 2000 due to the combined effects of long-lasting insecticidal bednets, indoor residual spraying, and artemisinin-based combination therapies (ACTs). This success has raised hopes for malaria eradication and consequently stimulated interest in developing new reagents that block gametocyte transmission such as novel and safe gametocytocidal drugs. However, previous drug development efforts have focused primarily on the asexual parasites that cause symptoms, but not malaria transmission. Consequently, patients can remain infectious for weeks after the clearance of asexual parasites and clinical symptoms. To be transmitted from person to person via a mosquito, the parasites must switch from asexual to sexual development and produce male and female gametocytes. Malaria gametocytes consist of five stages (I, II, III, IV and V). The late stage gametocytes (III, IV and V) are difficult to be cultured in vitro and the long lifespan of mature gametocytes allows them being transmitted from host to mosquitoes unless they are completely eliminated by gametocytocidal agents. To identify gametocytocidal compounds which are capable of killing late stage P. falciparum gametocytes, a high throughput gametocyte viability assay was employed. This assay uses oxidoreduction indicator, alamarBlue, as a general measure of metabolic activity of gametocytes. Within live cells, the nonfluorescent resazurin is reduced to resorufin, a bright red fluorescence dye. Fluorescence decreases upon treatment of gametocytocidal compounds. P. falciparum gametocyte (3D7 strain) was used in this study.
The 1536-well gametocycidal viability assay was based on the previous method of Tanaka et al. Stage III-V gametocytes were tested against three compound libraries, including 4265 compounds from NCGC pharmaceutical collection, 400 from Malaria Box library, and 550 from an internal collection of kinase inhibitors. Briefly, 2.5 ul/well incomplete medium was dispensed into each well of 1,536-well plates using the Multidrop Combi followed by 23 nl compound transferring using the NX-TR Pintool (WAKO Scientific Solutions, San Diego, CA). Then, 2.5 ul/well of gametocytes was dispensed with a seeding density of 20,000 cells/well using the Multidrop Combi. The assay plates were incubated for 72 h at 37C with 5% CO2. After addition of 5 ul/well of 2X AlamarBlue dye (Life Technologies, cat. no. DAL1100), the plates were incubated for 24 h at 37C with 5% CO2 and then were read in a fluorescence detection mode (Ex = 525 nm, Em = 598 nm) on a ViewLux plate reader (PerkinElmer).
(In general: In qHTS, concentration-response curves come from the screen itself.)
On to `CC(=O)c1ccc2c(c1)N(CCCN(C)C)c1ccccc1S2`, for which the max response was -10.5% (inactive).
As to `O=C1NS(=O)(=O)c2ccccc21`, the max response is 5.05% (inactive).
Consider `Cc1cc(N)c2ccccc2[n+]1CCCCCCCCCC[n+]1c(C)cc(N)c2ccccc21`, for which the Potency is 3.98 µM (active).
Take `C[C@H]1O[C@H](O[C@H]2[C@H](O)[C@@H](O)[C@@H](O[C@H]3[C@H](O)[C@@H](O)[C@H](O)O[C@@H]3CO)O[C@@H]2CO)[C@H](O)[C@@H](O)[C@@H]1N[C@H]1C=C(CO)[C@@H](O)[C@H](O)[C@H]1O`: the max response is 2.05% (inactive).
On to `O=C1OC(OC(=O)c2cccnc2Nc2cccc(C(F)(F)F)c2)c2ccccc21` (stereo not given), for which the max response is 9.12% (inactive).
For `C[C@](N)(Cc1ccc(O)cc1)C(=O)O`, the max response was 18.5% (inactive) and 8.95% (inactive).
On to `C[C@@H]1CCN(C(=O)[C@H](CCCN=C(N)N)NS(=O)(=O)c2cccc3c2NC[C@H](C)C3)[C@@H](C(=O)O)C1`, for which the max response is -0.0233% (inactive).
Consider `COc1ccc2[nH]c(S(=O)Cc3ncc(C)c(OC)c3C)nc2n1` (stereo not given), for which the max response is -2.18% (inactive).
As for `Oc1ccc(C(O)CNCCCCCCNCC(O)c2ccc(O)c(O)c2)cc1O` (stereo not given), the max response is -5.82% (inactive).
Turning to `Cc1c(Cl)cccc1Nc1ccccc1C(=O)O`, the max response is -7.91% (inactive).
Same read-out and setting: the same measure for `CC(COc1ccccc1)NC(C)C(O)c1ccc(O)cc1` (stereo not given): 25.2% (inactive); for `CCn1cc(C(=O)O)c(=O)c2cnc(N3CCNCC3)nc21`: 12.2% (inactive).
With `CCOC(=O)[C@H](CCc1ccccc1)N[C@@H](C)C(=O)N1C(=O)N(C)C[C@H]1C(=O)O`, the max response is 6.96% (inactive).
Turning to `Cc1cc2nc3c(=O)[nH]c(=O)nc-3n(C[C@H](O)[C@H](O)[C@H](O)CO)c2cc1C`, the max response is 33.2% (inactive) and 6.89% (inactive).
Regarding `CN(N=O)C(=O)N[C@@H]1[C@@H](O)[C@H](O)[C@@H](CO)O[C@@H]1O`, the max response was 5.26% (inactive).
For the compound `NS(=O)(=O)c1cc2c(cc1C(F)(F)F)NC(Cc1ccccc1)NS2(=O)=O` (stereo not given), the max response was 5.19% (inactive).
Turning to `O=C1NC(=O)[C@@]2(CCOc3ccc(F)cc32)N1`, the max response is -2.96% (inactive).
Same read-out and setting: the same measure for `O=c1cc(CO)occ1O`: 1.55% (inactive) and -0.506% (inactive); for `C[C@]12CC[C@@H]3c4ccc(O)cc4CC[C@H]3[C@@H]1CCC2=O`: -6.45% (inactive) and 30.5% (inactive).
For the compound `O=C1N=C(O)CN1/N=C/c1ccc(-c2ccc([N+](=O)[O-])cc2)o1`, the max response is 4.07% (inactive) and 20.9% (inactive).
As for `O=C1O[C@H](CO)[C@@H](O)[C@H](O)[C@H]1O`, the max response was -3.17% (inactive).
Turning to `N[C@H]1C(O)O[C@H](CO)[C@@H](O)[C@@H]1O` (stereo not given in full), the max response was -9.09% (inactive).
The same measure, in the same setting: the same measure for `NC1CCN(c2cccc(Cl)n2)CC1`: 1.41% (inactive) and 17.3% (inactive); for `Nc1ccc(S(=O)(=O)Nc2ccccc2)cc1`: -2.25% (inactive).
On the same count and under the same terms, next, `CCCCc1ncc(/C=C(\Cc2cccs2)C(=O)O)n1Cc1ccc(C(=O)O)cc1`: -3.3% (inactive).
Regarding `CC(C)C(=O)c1c(C(C)C)nn2ccccc12`, the max response is -11.3% (inactive) and 12.6% (inactive).
As to `CSc1ccc2c(c1)C(N1CCN(C)CC1)Cc1ccccc1S2` (stereo not given), the Potency is 12.6 µM (active).
With `CC(=O)O[C@@]12CO[C@@H]1C[C@H](O)[C@@]1(C)C(=O)[C@H](O)C3=C(C)[C@@H](OC(=O)[C@H](O)[C@@H](NC(=O)OC(C)(C)C)c4ccccc4)C[C@@](O)([C@@H](OC(=O)c4ccccc4)[C@H]21)C3(C)C`, the Potency was 18.7 µM (active) and the max response was -16.9% (inactive).
In the case of `CCCOC(=O)c1ccccc1`, the max response was -2.44% (inactive).
In the case of `CC(=O)NC(Cc1ccccc1)C(=O)O` (stereo not given), the max response was -1.78% (inactive).
For `NC(=O)c1ncn([C@@H]2O[C@H](CO)[C@@H](O)[C@H]2O)c1N`, the max response is -0.312% (inactive) and 4.68% (inactive).
Still for that read-out and setting: the same measure for `COc1cc2[nH]c(=O)[nH]c(=O)c2cc1OC`: 5.15% (inactive).
The same measure, in the same setting: next, `[O-][n+]1cccc(CO)c1`: -4.23% (inactive); `Cc1ccc2nc(N)[nH]c(=O)c2c1Sc1ccncc1`: -4.42% (inactive).
With `NC(=O)N/N=C/c1ccc([N+](=O)[O-])o1`, the max response was 4.19% (inactive) and the Potency was 35.5 µM (active).
Regarding `O=c1[nH]c(=O)c2[nH]c(=O)[nH]c2[nH]1`, the max response is 19.7% (inactive) and 9.73% (inactive).
With `CCC(=O)Nc1ccc(O)cc1`, the max response was 7.2% (inactive).
For `Nc1cc(=O)[nH]c(N)n1`, the max response is -11.1% (inactive) and 4.42% (inactive).
